In ChEMBL document CHEMBL1961873, “Compounds: GSK PKIS; Assays: Nanosyn kinase panel” (2012):
Several values for one entry are separate records, joined by “and”; a condition that tells them apart may be missing. Identical values can stand only once.

What was measured:
[1] = biological target: Mitogen-activated protein kinase 3 (Homo sapiens) (UniProt P27361); conditions: at 1 µM;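 note: values are mean percent inhibition of MAPK3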
[2] = biological target: SRSF protein kinase 3 (Homo sapiens) (UniProt Q9UPE1); conditions: at 0.1 µM
SRSF protein kinase 3 (Homo sapiens), sequence (Q9UPE1 whole entry): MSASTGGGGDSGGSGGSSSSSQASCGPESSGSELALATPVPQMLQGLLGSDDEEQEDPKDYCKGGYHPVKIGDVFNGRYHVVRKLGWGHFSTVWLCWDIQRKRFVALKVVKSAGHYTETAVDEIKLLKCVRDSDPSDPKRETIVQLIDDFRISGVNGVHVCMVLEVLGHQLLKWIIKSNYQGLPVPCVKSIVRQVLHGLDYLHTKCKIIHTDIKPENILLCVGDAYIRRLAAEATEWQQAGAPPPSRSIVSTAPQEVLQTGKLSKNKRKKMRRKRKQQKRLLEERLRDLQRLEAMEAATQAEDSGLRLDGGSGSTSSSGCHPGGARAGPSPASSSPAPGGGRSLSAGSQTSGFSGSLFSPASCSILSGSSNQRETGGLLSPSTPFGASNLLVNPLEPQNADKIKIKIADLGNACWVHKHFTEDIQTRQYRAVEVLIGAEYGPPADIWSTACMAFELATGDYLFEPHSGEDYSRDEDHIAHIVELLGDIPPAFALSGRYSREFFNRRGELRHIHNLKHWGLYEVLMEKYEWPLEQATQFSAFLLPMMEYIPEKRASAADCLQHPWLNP

[3] = biological target: SRSF protein kinase 3 (Homo sapiens) (UniProt Q9UPE1); conditions: at 1 µM
[4] = biological target: Mitogen-activated protein kinase 14 (Homo sapiens) (UniProt Q16539); conditions: at 0.1 µM
Mitogen-activated protein kinase 14 (Homo sapiens), sequence (Q16539 whole entry): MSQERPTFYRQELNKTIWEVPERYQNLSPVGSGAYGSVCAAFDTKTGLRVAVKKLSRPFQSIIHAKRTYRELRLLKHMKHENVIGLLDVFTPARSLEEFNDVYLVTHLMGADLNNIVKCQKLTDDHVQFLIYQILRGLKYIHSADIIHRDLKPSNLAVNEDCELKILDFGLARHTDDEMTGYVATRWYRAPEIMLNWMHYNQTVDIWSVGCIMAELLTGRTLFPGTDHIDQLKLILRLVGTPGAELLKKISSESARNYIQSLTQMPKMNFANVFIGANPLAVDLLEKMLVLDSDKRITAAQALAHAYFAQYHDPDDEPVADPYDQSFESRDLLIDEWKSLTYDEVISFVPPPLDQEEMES

[5] = biological target: Mitogen-activated protein kinase 14 (Homo sapiens) (UniProt Q16539); conditions: at 1 µM
[6] = biological target: Mitogen-activated protein kinase 11 (Homo sapiens) (UniProt Q15759); conditions: at 0.1 µM
Mitogen-activated protein kinase 11 (Homo sapiens), sequence (Q15759 whole entry): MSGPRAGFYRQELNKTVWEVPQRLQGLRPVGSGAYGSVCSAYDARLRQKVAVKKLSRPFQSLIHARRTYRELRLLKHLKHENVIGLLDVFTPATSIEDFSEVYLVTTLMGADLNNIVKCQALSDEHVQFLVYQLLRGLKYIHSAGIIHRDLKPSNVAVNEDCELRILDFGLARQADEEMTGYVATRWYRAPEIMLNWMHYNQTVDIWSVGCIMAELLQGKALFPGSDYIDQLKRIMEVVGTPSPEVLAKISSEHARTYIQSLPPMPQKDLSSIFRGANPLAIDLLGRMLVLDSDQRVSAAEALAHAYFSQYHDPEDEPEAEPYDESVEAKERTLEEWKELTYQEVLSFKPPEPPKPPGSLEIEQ

[7] = biological target: Mitogen-activated protein kinase 11 (Homo sapiens) (UniProt Q15759); conditions: at 1 µM
[8] = biological target: T1, Mitogen-activated protein kinase 13 (Homo sapiens) (UniProt O15264); conditions: at 0.1 µM
T1 sequence (whole entry): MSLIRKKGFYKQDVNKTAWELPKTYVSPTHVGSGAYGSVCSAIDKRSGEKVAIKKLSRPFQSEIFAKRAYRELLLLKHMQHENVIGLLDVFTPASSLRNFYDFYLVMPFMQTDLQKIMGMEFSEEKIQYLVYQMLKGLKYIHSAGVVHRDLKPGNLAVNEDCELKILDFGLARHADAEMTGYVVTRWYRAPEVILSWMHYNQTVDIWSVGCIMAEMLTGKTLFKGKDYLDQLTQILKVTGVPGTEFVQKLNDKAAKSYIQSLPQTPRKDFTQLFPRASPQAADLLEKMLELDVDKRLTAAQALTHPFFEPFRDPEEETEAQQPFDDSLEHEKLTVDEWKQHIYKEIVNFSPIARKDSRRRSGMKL

[9] = biological target: T1, Mitogen-activated protein kinase 13 (Homo sapiens); conditions: at 1 µM
[10] = biological target: T2, Mitogen-activated protein kinase 12 (Homo sapiens) (UniProt P53778); conditions: at 0.1 µM
T2 sequence (whole entry): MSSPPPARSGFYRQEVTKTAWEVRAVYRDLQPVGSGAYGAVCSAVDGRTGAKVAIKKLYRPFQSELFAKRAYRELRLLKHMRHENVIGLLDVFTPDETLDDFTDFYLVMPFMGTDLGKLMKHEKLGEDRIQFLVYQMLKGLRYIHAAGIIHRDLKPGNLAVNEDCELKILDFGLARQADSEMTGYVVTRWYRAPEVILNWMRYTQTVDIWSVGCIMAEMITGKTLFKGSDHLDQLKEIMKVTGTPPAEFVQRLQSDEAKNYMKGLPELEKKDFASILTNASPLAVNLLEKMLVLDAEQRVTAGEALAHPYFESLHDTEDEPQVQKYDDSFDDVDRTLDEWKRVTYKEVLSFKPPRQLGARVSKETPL

Mitogen-activated protein kinase 3 (Homo sapiens), sequence (P27361 whole entry): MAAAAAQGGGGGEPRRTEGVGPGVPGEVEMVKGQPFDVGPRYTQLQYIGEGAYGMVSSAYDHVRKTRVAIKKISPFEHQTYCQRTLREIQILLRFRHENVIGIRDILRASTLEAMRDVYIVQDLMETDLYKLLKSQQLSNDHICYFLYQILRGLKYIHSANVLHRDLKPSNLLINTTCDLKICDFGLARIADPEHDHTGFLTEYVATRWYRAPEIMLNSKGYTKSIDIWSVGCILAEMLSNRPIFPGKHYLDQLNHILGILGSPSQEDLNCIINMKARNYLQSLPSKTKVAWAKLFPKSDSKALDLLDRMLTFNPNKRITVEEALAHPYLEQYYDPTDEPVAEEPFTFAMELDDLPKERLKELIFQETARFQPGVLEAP

SMILES	inhibition [1]	inhibition [2]	inhibition [3]	inhibition [4]	inhibition [5]	inhibition [6]	inhibition [7]	inhibition [8]	inhibition [9]	inhibition [10]
Cc1cc(O)cc(C)c1/C=C/c1cncc(C(=O)OC(C)(C)C)c1	5.66%	-1.96%	-3.77%	5.49%	6.26%	1.86%	5.95%	2.17%	1.43%	2.88%
COc1cccc(Nc2nccc(-c3cnn4ncccc34)n2)c1	13.1%	-0.05%	0.66%	5.7%	9.35%	4.7%	7.72%	5%	15.2%	1.36%
c1cnn2ncc(-c3ccnc(NCCCN4CCOCC4)n3)c2c1	0.61%	-0.52%	-0.57%	1.91%	8.35%	2.39%	4.06%	-1.15%	4.03%	-0.08%
CS(=O)(=O)Nc1ccc(-c2cc(-c3ccccc3)cc(C(N)=O)c2N)cc1	2.24%	-1.51%	-0.01%	1.19%	0.84%	1.8%	0.17%	1.96%	0.64%	0.99%
Fc1cccc(COc2ccc(Nc3ncncc3C#Cc3ccccc3)cc2Cl)c1	5.53%	-0.87%	0.58%	6.33%	11.6%	3.77%	8.28%	-1.02%	3.79%	2.17%
CN(c1ccc(NC(=O)NCCN2CCOCC2)cc1)c1ccnc(Nc2ccc(CS(C)(=O)=O)cc2)n1	3.72%	0.77%	2.7%	0.79%	5.83%	4.13%	6.58%	1.11%	3.21%	0.47%
Cc1nnc(-c2cccc(-c3ccc(C(=O)NCC4CC4)cc3)c2)o1	6.64%	-1.05%	-0.94%	4.85%	12.2%	3.66%	7.35%	3.76%	3.54%	4.5%
O=C1Nc2ccccc2/C1=C1\CCc2cc(O)ccc21	4.54%	0.01%	-0.36%	4.38%	7.01%	4.9%	5.91%	3.43%	6.56%	4.33%
COC(=O)Nc1nc2ccc(Oc3ccc(NC(=O)Nc4cc(C(F)(F)F)ccc4F)cc3)cc2s1	-0.75%	0.81%	9.68%	18.9%	63.7%	7.18%	51.5%	0.05%	0.18%	0.98%
COc1cccc(-n2ncc3c(N/N=C/c4ccc(C(=O)NCCN(C)C)cc4)ncnc32)c1	2.75%	1.28%	0.91%	2.36%	11.8%	0.2%	3.19%	3.46%	23.5%	4.06%
N#Cc1ccc2c(-c3ccnc(NC4CC4)n3)c(-c3ccc(F)cc3)nn2c1	1.27%	-2.45%	-1.38%	75.4%	84.2%	44.5%	74.8%	1.17%	0.18%	1%
CS(=O)(=O)Nc1ccc(-c2ccc3c(NC(=O)C4CC4)n[nH]c3c2)cc1	3.17%	1.14%	-1.76%	2.35%	7.21%	1.53%	0.3%	3.39%	4.07%	1.3%
COc1ccc(Nc2ncc(-c3ccccc3)o2)cc1OC	1.29%	-1.82%	-2.17%	4.31%	5.01%	1.96%	4.99%	0.77%	2.02%	4.1%
CC1(C)CC(n2cnc(-c3ccc(F)cc3)c2-c2ccnc(N)n2)CC(C)(C)N1	1.92%	-0.06%	-1.33%	64.5%	77.6%	13.6%	55.7%	1.83%	1.42%	0.38%
NS(=O)(=O)c1cccc(N/C=C2\C(=O)Nc3ccccc32)c1	1.27%	-0.21%	0.27%	7.96%	13.5%	6.33%	9.54%	1.07%	5.02%	1.32%
CS(=O)(=O)CCNCc1ccc(-c2ccc3ncnc(Nc4ccc(OCc5cccc(C(F)(F)F)c5)cc4)c3c2)o1	5%	-2.18%	-0.47%	11.9%	13.9%	1.8%	5.06%	5.4%	5.66%	3.43%

SMILES	inhibition [1]	inhibition [2]	inhibition [3]	inhibition [4]	inhibition [5]	inhibition [6]	inhibition [7]	inhibition [8]	inhibition [9]	inhibition [10]
Nc1ncnc2occ(-c3ccc(NC(=O)Nc4cc(C(F)(F)F)ccc4F)cc3)c12	2.88% and -1.29%	9.33% and 10.1%	49.1% and 43.5%	8.71% and -2.42%	36.6% and 20.3%	6.21% and 3.71%	39% and 32.9%	5.66% and 0.72%	29.3% and 17.7%	15% and 4.47%
CC1=C(C(=O)Nc2ccc3[nH]nc(C)c3c2)C(c2ccc(C(F)(F)F)cc2)CC(=O)N1 (stereo not given)	19.7%	1.18%	-0.95%	1.31%	5.28%	-0.15%	0.38%	1.19%	6.03%	-4.7%
CCOc1ccc2c(-c3ccnc(Nc4cc(OC)cc(C(F)(F)F)c4)n3)cnn2n1	2.27%	-0.03%	-0.23%	8.65%	2.85%	-0.59%	1.71%	0.55%	2.07%	3.42%
CS(=O)(=O)CCNCc1ccc(-c2ccc3ncnc(Nc4ccc(OCc5ccccc5)cc4)c3c2)o1	1.62%	-0.49%	0.73%	4.73%	7.34%	2.9%	4.87%	2.17%	1.45%	2.39%
NS(=O)(=O)c1ccc(N/N=C2\C(=O)Nc3cccc(CCc4ccncc4)c32)cc1	-1.26%	-1.55%	-0.36%	1.13%	0.21%	1.91%	3.6%	0.17%	-0.27%	0.4%
CCS(=O)(=O)c1ccc(OC)c(Nc2ncc(-c3cccc(C(C)=O)c3)o2)c1	4.06%	0.96%	0.97%	2.16%	5.09%	3.95%	3.42%	-0.9%	3.45%	-1.65%
O=C(O[C@H]1CN[C@H](C#Cc2cc3ncnc(Nc4ccc5c(cnn5Cc5ccccc5)c4)c3s2)C1)N1CCOCC1	1.75%	-1.9%	-0.82%	0.21%	0.45%	1.51%	4.76%	-1.3%	-2.91%	-1.24%
CN1CCC(n2cnc(-c3ccc(F)cc3)c2-c2ccnc(NCCO)n2)CC1	6.51%	-0.9%	1.7%	66.3%	86.3%	12.9%	52.5%	2.89%	4.31%	3.94%
Cc1cc(O)cc(C)c1/C=C/c1cncc(C(N)=O)c1	2.77%	1.7%	1.04%	4.9%	6.5%	0.52%	0.8%	2.3%	1.36%	1.1%
NS(=O)(=O)c1ccc(N/N=C2\C(=O)Nc3ccc(C(=O)NCc4ccncc4)cc32)cc1	26.3%	-1.39%	2.17%	6.35%	6.05%	4.53%	9.75%	1.65%	4.79%	-1.11%
OCCCNc1nccc(-c2c(-c3ccc(F)cc3)nn3cc(C(F)(F)F)ccc23)n1	5.6%	1.09%	3.54%	64.4%	91%	22.7%	68.7%	4.11%	3.39%	3.46%
CN1CCN(Cc2ccc(-c3cc4ncnc(Nc5ccc(OCc6cccc(F)c6)c(Cl)c5)c4s3)o2)CC1	4.3% and 6.64%	-2.01% and -2.56%	-1.87% and -0.88%	11.4% and 3.49%	11.9% and 8.59%	7.76% and 7.78%	11.5% and 9.04%	2.21% and 1.13%	1.76% and 5.79%	1.79% and 3.59%
FC(F)(F)CNc1nccc(-c2cnn3ncccc23)n1	2.69%	-4.16%	-0.66%	6.27%	5.78%	3.94%	6.08%	2.13%	2.49%	1.83%
CCS(=O)(=O)c1ccc(OC)c(Nc2ncc(-c3cccc(F)c3)o2)c1	5.09%	-2.3%	0.15%	13.4%	14.9%	4.8%	7.52%	5.58%	5.36%	3.31%
CNC(=O)c1sc(-n2cnc3cc(OC)c(OC)cc32)cc1OCc1ccccc1C(F)(F)F	3.4%	-2.11%	-0.26%	5.47%	5.08%	4.76%	4.92%	3.34%	1.88%	1.92%
